Screens from PubChem.
Shown are actives, neighbours in structure and some others; about 0.5% of the full set was active somewhere.
TSHR antag: Antagonists of the Thyroid Stimulating Hormone Receptor: HTS campaign; Thyrotropin receptor (Homo sapiens), P16473; hit rate 0.2% among 330,000; activity change, negative = inhibition, % at 11.5 µM; TSHR-expressing cells, TSH-stimulated cAMP HTRF, 2 h; hits give low values;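 active = activity change below a set negative limit, meaning inhibition stronger than a set level, cut at about -70% in these data; inconclusive = activity change between two set negative limits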; note: % is set by controls: 0 for no effect and ±100 for the full control effect
Target sequence (P16473 whole entry, looked up): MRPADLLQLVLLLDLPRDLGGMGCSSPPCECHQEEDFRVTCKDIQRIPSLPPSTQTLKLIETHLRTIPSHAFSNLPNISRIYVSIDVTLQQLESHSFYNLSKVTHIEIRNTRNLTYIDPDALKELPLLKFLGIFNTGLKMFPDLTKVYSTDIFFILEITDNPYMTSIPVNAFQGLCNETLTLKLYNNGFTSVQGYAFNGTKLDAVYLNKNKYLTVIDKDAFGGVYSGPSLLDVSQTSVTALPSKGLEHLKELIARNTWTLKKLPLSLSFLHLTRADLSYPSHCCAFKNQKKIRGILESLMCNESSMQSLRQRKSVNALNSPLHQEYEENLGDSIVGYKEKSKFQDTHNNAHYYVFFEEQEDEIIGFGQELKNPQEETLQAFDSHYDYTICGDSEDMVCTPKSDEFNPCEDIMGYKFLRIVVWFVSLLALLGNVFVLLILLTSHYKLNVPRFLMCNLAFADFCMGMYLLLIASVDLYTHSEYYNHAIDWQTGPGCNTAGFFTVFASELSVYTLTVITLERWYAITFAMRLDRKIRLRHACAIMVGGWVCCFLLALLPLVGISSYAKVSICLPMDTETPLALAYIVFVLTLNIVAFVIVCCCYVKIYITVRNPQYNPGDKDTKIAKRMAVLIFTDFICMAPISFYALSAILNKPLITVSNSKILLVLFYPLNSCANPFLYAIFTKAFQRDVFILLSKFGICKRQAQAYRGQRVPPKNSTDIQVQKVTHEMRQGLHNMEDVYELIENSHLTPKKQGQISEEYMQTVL
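TSHR-expressing cells were treated with compounds, then stimulated with TSH at EC80 (4nM final) for 2 hours at 37 deg C. Cellular cAMP was measured by HTRF competition between lysate cAMP and cAMP-d2 for a cryptate-labelled anti-cAMP antibody.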
TCR activator: Activators of T cell receptors: qHTS campaign; primary human leukocytes, anti-CD3, IL-2 HTRF, 48 h; Potency, µM (titrated, usually from 9.22 µM), for the others: at the highest dose activation of IL-2 secretion, hits mostly activators; 330,000 tested, under 10 active; AID 504894, 2011; note: % of control where 0% means no effect
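Compounds are tested in HTS on primary human leukocytes co-incubated with a-CD3 beads for 48 hr. IL-2 output is measured by time-resolved FRET.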
CCT modulator: High-Throughput Screening for Modulators of Cytosolic Chaperonin Activity | purified chaperonin ATPase assay, HTRF ADP detection, 30 min | activity change, % (no concentration beside the values), hits read low | hit rate 0.3% among 360,000; in the data active = activity change below about -30%; note: % is set by controls: 0 for no effect and ±100 for the full control effect
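TRiC (40 or 20 nM final, by batch activity) in 30 mM Tris pH 7.4, 100 mM KCl, 5 mM MgCl2, 1 mM DTT was treated with compound at 76 uM single dose, then 10 uM ATP, 30 min at 37 °C. ADP was read by HTRF Transcreener.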
B2AR arrestin: qHTS assay of beta-arrestin-biased ligands of beta2-adrenergic receptor. hit rate 0.02% among 330,000. beta-arrestin recruitment to beta2AR, cell-based reporter. AID 492947, 2010. Potency, µM (series often up to 46.1 µM), inactives show at the top dose activation, usual class: activators. Beta-2 adrenergic receptor (Homo sapiens), P07550;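 note: potency is the fitted concentration of half-maximal effect; 0% = DMSO controls and full agonism = EC100 isoproterenol or metaproterenol; nearly all actives have a fitted effect of over 65% in size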
Mm-Cpn inhibitor: Inhibitors of TCP-1 ring complex (TRiC) of Methanococcus maripaludis (MmCpn): qHTS; purified Mm-Cpn ATPase, ADP Transcreener TR-FRET; hit rate 0.031% among 330,000; Chaperonin Mm-Cpn (Methanococcus maripaludis); Potency, µM (highest dose often 76.9 µM), for inactives: at the highest dose activity, negative = inhibition, actives largely listed as inhibitors; note: potency is the fitted concentration of half-maximal effect; % is set by controls: 0 for no effect and ±100 for the full control effect; nearly all actives have a fitted effect of over 80% in size
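ATP (10 uM final) was added to archaeal chaperonin (25 nM final) after 10 min exposure to test compound at 37°C; after 30 min further incubation, ADP was detected by competitive TR-FRET.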
Starred values were filed as active, the others as inactive; u = inconclusive; x = no result shown; ! = repeats disagree; [ ] = dose if it differs, or a comment. Unless noted, calls come from the whole dose curve; as a rule, active = well fitted curve in the direction sought with a large enough effect; inconclusive = small, poorly fitted or top-dose-only effect, or another doubt; inactive = no such curve, though single readings can be large; an effect the other way counts as inactive or inconclusive.

SMILES	TSHR antag	TCR activator	CCT modulator	B2AR arrestin	Mm-Cpn inhibitor
CCOc1ccc(/C=N/NC(=O)c2ccc3nc[nH]c3c2)cc1OC	x	x	1	x	x
COc1cc2c(cc1OC)CN(C1CCCN(Cc3cccc(C(C)=O)c3)C1)CC2 (configuration not stated)	x	2%	0	x	x
CC1CCCN(C(C(=O)Nc2ccc3c(c2)OCO3)c2ccccc2)C1 (configuration not stated)	-1	-4%	-2	-2%	1%
CCOc1ccc(-n2c(SCC(=O)Nc3ccc(OC)cc3)nc3c(c2=O)SCC3)cc1	-1	5%	-2	0%	-7%
CC(CC(=O)Nc1cccc(F)c1)S(=O)(=O)c1ccc2c(c1)NC(=O)CO2 (configuration not stated)	-9	-3%	-1	0%	2%
COc1cccc(/C=N/NC(=O)CSc2cccc3cccnc23)c1	-4	-4%	-1	-1%	0%
O=C(N/N=C/c1ccc(O)cc1O)/C(=C/c1ccccc1)CCO	-3	-5%[46.1 µM]	-35*	-1%	-1%
CCC(=O)OCCNc1cc(Sc2nccn2C)c2nonc2c1[N+](=O)[O-]	-97*	-5%[46.1 µM]	0	0%	-3%
COc1cccc(CNCc2ccc(OC)cc2OC)c1	17	2%	0	0%	-1%
O=C(Nc1ccc2nc3n(c(=O)c2c1)CCCCC3)C(=O)N1CCN(c2ccccc2F)CC1	-122*	8%	-1	0%	2%
O=C(COc1ccc(Cl)cc1)NNC(=O)c1ccc(=O)[nH]c1	-9	11%[46.1 µM]	2	-1%	-2%
Cn1c(=O)c2sccc2n2c(CCCC(=O)NCCc3ccc(S(N)(=O)=O)cc3)nnc12	18	-1%	-1	0%	0%
CC1CCCN(C(=O)C(=O)Nc2ccc3nc4n(c(=O)c3c2)CCCCC4)C1 (configuration not stated)	-3	-8%	0	0%	2%
CCC(NC(=O)Nc1nnc(C(F)(F)F)s1)(C(F)(F)F)C(F)(F)F	-87*	7%	-2	0%	1%
Cc1ccc(CCNC(=O)CS(=O)Cc2nc(-c3ccccc3Cl)oc2C)cc1 (configuration not stated)	-11	15%	-60*	-1%	0%
CC(NC(=O)COC(=O)CNC(=O)c1ccccc1Cl)C1CC2CCC1C2 (configuration not stated)	-3	-8%	-40*	0%	2%
CCOC(=O)C1CCN(S(=O)(=O)c2c(Cl)ccc3nonc23)CC1	-90*	x	x	-1%	-2%
Cc1ccc(C(=O)N/N=C/C=C/c2ccccc2)o1	10	3%	2	0%	0%
O=C(NCCS(=O)(=O)N1CCN(c2ccccc2)CC1)C1CC(=O)N(c2ccccc2)C1 (configuration not stated)	-135*	-5%	0	0%	2%
COc1ccc(NC(=O)CCC(=O)c2cc(C)sc2C)cc1	x	5%	-43*	0%	-4%
Brc1ccc(C2=Nc3cccc4cccc(c34)N2)o1	9	4%[46.1 µM]	-44*	-1%	0%
COc1ccc(CNC(=O)C(C)OC(=O)c2cccs2)cc1 (configuration not stated)	-101*	6%	0	0%	0%
COC(=O)c1ccccc1Nc1ccccc1	6	0%	-32*	0%	-1%
COc1ccc(-c2noc(CCC(=O)N3CCN(c4ccccc4OC)CC3)n2)cc1	-7	3%[46.1 µM]	-39*	-1%	1%
COc1ccccc1-c1c(C)oc2c(CN3CCN(CCO)CC3)c(O)ccc2c1=O	9	-2%	-52*	-1%	0%
SMILES	TSHR antag	TCR activator	CCT modulator	B2AR arrestin	Mm-Cpn inhibitor
CC(C)C(NC(=O)C12CC3CC(CC(C3)C1)C2)C(=O)NC1=NCCS1 (configuration not stated)	1	x	x	0%	-5%
COc1ccc(S(=O)(=O)N2CCN(C3CCCC(C)C3)CC2)cc1 (configuration not stated)	-9	2%	-1	0%	0%
Cc1ccc(C(=O)N/N=c2\oc3ccccc3cc2C(N)=O)cc1	-8	5%	-30*	-1%	-2%
Cc1ccccc1NC(=O)CSc1nnc(-c2ccccn2)o1	10	5%	-2	0%	0%
Cc1ccc(C(C(=O)NC2CCCCC2)N(Cc2ccco2)C(=O)C2COc3ccccc3O2)o1 (configuration not stated)	25	-1%	-1	0%	1%
COc1ccccc1NC(=O)N1CCN(c2cccc(C(F)(F)F)c2)CC1	-6	2%	0	0%	-1%
O=C1C2C3C=CC(CO)(O3)C2C(=O)N1c1ccccc1-c1ccccc1 (configuration not stated)	-73*	x	1	-4%	2%
CN(Cc1ccccc1)C(NC(=O)c1ccccc1)C(Cl)(Cl)Cl (configuration not stated)	68	-5%	-39*	-1%	-2%
COc1ccc(OC)c(/C=N/NC(=O)CN2CCSCC2)c1	-5	-1%[46.1 µM]	1	0%	-2%
CCOc1c(OC(C)=O)ccc(/C=C/c2ccc3cccc(OC(C)=O)c3n2)c1[N+](=O)[O-]	-6	2%	0	0%	-5%
O=C(Cn1cc(C(F)(F)F)ccc1=O)Nc1ccc2c(c1)OCO2	x	x	-2	x	x
COc1ccc(OC)c(NC=C2C(=O)OC3(CCCCC3)OC2=O)c1	9	1%	-2	-1%	2%
CC(=O)OCC(=O)[C@@]1(O)CC[C@H]2[C@@H]3C[C@H](C)C4=CC(=O)C=C[C@]4(C)[C@H]3[C@@H](O)C[C@@]21C	-1	10%	0	0%	2%
CCC1Sc2ccc(S(=O)(=O)CCC(=O)NCc3ccc(C)o3)cc2NC1=O (configuration not stated)	2	5%	-3	9%	-1%
Cc1cc(S(=O)(=O)N2CCCC(N(C)CCc3ccccn3)C2)c(C)cc1Cl (configuration not stated)	-1	1%	-75*	0%	-2%
Cc1ccc(-n2ncc3c(N4CCCC4)ncnc32)c(C)c1	-10	-10%	2	0%	3%
N#Cc1ccc(OCC(=O)NCC2COc3ccccc3O2)cc1 (configuration not stated)	-16	3%	-41*	0%	-3%
CCCc1nnc(SCC(=O)N2CCCC2)n1Cc1ccco1	9	1%	-47*	0%	1%
C(=N\NC1=Nc2cccc3cccc1c23)/c1cccnc1	-5	-1%	-70*	0%	-14%
Cc1ccccc1NC(=S)NNc1ncc(C(F)(F)F)cc1Cl	9	4%	-2	0%	50µM*
NC(=O)c1cccnc1Oc1ccc(Cl)cc1Cl	-1	2%	1	-1%	-2%
CCOc1cc(NC(=O)C2CC2)c(OCC)cc1NC(=O)c1cccc(F)c1	-89*	8%	-1	-1%	-2%
COc1ccc(CCNC(=O)C2CCN(S(=O)(=O)c3cccc4nsnc34)CC2)cc1OC	18	-5%	0	-1%	-6%
